About 8,800 targets were measured; listed, in parts, are those with a hit and a random draw of the rest. About 0.5% of all pairs of compound and target were hits. Unmarked numbers belong to inactive results.
How the values were obtained:
Assay in all cases: log2 fold change, soluble protein after heating vs DMSO (PISA); higher = thermal stabilisation; K562 lysate, 10 uM; active = over 0.2 and 3.5 SD of the protein, either way, in both replicates (recomputed)
[1] = compound: NCC(=O)Nc1ccc(-n2nc(C(F)(F)F)cc2-c2ccc3c(ccc4ccccc43)c2)cc1
How it was run: (§1)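 The values are log-two fold changes in thermal stability compared with solvent controls and come from duplicates. They were obtained by TMTpro 16plex LC-MS/MS, with channel sums equalised, on the supernatant after 21,000xg for 90 min. That supernatant came from crude K562 extract at 1 mg/mL protein treated with 10 μM compound for 30 min, heated for 3 min across 48°C-58°C, pooled and brought to 0.5% NP-40 at 4°C.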

vorinostat = compound: O=C(CCCCCCC(=O)Nc1ccccc1)NO [vorinostat]
How it was run: as §1

silmitasertib = compound: O=C(O)c1ccc2c(c1)nc(Nc1cccc(Cl)c1)c1ccncc12 [silmitasertib]
How it was run: as §1

[2] = compound: O=C1NC(=O)C(c2cnc3ccccn23)=C1c1cn2c3c(cc(F)cc13)CN(C(=O)N1CCCCC1)CC2
How it was run: as §1

entospletinib = compound: c1cn2cc(-c3ccc4cn[nH]c4c3)nc(Nc3ccc(N4CCOCC4)cc3)c2n1 [entospletinib]
How it was run: as §1

Chain of UniProt Q8WWV3 (Q8WWV3 whole entry, looked up): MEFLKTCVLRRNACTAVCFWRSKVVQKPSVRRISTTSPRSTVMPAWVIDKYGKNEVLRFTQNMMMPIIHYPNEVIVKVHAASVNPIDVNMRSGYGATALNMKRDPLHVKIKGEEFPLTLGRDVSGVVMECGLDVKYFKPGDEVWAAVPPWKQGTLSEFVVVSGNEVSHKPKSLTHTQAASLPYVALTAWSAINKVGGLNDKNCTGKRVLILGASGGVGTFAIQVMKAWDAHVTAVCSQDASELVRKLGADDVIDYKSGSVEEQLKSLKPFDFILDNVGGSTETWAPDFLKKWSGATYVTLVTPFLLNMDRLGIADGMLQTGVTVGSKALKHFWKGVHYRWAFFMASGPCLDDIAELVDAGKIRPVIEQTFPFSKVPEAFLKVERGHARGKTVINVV
Chain of UniProt Q6UVJ0 (Q6UVJ0 whole entry, looked up): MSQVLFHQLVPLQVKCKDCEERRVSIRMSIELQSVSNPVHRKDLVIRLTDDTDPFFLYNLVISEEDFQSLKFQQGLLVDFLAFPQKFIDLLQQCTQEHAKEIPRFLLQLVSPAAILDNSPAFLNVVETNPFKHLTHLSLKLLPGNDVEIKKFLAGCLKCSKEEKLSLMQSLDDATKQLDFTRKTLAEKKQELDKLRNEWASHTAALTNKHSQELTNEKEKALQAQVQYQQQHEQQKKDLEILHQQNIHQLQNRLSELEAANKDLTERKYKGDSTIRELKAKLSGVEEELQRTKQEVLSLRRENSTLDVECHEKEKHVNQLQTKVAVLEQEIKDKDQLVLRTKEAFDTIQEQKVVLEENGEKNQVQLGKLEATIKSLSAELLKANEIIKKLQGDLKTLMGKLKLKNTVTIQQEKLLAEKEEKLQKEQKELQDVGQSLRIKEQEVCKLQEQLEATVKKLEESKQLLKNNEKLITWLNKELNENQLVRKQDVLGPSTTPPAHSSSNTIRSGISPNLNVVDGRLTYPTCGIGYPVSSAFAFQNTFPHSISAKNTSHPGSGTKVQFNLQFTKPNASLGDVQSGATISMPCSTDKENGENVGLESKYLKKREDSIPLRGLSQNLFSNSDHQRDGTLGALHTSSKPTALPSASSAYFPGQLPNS
Chain of UniProt O94762 (O94762 whole entry, looked up): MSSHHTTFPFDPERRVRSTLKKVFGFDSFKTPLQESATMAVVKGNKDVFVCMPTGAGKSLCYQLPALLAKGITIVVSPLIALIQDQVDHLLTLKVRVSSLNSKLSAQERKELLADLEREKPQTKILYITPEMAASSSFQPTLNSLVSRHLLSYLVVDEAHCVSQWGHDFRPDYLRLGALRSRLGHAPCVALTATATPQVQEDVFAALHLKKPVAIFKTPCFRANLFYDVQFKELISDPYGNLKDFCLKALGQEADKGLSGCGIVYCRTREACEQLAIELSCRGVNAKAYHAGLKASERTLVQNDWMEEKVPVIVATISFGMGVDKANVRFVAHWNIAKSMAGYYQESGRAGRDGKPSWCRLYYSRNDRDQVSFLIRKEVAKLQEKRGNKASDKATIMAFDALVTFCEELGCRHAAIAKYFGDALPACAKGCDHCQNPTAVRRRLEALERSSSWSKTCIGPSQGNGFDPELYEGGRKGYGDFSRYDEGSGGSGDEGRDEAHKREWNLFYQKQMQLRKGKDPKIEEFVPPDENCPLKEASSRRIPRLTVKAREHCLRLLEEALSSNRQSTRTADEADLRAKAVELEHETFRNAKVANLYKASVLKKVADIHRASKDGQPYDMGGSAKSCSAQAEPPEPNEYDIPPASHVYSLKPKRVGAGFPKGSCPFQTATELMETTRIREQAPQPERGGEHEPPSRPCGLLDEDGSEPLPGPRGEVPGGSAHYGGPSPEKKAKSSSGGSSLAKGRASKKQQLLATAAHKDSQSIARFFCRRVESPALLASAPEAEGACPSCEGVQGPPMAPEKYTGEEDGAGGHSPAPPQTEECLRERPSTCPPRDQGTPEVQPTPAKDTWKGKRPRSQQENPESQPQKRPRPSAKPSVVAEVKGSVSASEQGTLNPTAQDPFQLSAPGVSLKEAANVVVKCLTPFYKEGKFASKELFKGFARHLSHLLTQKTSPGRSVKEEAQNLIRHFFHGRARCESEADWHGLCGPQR
Chain of UniProt Q9UL25 (Q9UL25 whole entry, looked up): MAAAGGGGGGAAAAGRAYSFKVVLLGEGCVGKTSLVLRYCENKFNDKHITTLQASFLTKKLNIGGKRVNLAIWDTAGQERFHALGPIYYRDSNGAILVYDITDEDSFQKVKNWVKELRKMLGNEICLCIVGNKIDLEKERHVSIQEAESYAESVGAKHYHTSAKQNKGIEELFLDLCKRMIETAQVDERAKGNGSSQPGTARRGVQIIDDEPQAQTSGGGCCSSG
Chain of UniProt Q9UQR0 (Q9UQR0 whole entry, looked up): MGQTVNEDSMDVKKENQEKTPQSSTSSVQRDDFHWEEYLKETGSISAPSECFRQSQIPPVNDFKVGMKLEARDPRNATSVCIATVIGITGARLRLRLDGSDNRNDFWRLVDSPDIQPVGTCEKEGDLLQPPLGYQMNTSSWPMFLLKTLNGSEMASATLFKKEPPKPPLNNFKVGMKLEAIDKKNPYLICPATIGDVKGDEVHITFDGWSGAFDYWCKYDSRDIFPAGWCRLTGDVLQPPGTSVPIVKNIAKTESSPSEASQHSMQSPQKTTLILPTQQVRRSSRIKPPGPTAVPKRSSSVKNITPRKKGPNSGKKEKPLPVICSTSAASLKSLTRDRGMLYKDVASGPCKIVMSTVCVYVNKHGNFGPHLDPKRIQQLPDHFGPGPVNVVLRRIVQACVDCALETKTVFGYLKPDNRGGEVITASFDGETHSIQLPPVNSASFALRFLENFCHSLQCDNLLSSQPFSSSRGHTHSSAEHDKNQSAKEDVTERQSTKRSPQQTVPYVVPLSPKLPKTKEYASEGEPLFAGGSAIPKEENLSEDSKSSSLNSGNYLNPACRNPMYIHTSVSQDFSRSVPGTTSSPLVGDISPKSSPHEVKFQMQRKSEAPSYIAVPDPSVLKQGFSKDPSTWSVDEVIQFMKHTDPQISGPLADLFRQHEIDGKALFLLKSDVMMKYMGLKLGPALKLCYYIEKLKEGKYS
Chain of UniProt P40937 (P40937 whole entry, looked up): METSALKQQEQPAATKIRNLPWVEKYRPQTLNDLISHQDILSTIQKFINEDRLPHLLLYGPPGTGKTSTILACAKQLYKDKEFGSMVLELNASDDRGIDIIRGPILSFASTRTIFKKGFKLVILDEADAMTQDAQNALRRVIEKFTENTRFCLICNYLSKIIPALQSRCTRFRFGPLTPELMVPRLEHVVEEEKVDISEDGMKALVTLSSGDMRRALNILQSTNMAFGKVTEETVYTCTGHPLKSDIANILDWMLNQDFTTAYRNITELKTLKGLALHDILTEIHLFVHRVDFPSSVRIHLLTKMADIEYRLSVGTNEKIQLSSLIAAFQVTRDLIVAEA
Chain of UniProt P54136 (P54136 whole entry, looked up): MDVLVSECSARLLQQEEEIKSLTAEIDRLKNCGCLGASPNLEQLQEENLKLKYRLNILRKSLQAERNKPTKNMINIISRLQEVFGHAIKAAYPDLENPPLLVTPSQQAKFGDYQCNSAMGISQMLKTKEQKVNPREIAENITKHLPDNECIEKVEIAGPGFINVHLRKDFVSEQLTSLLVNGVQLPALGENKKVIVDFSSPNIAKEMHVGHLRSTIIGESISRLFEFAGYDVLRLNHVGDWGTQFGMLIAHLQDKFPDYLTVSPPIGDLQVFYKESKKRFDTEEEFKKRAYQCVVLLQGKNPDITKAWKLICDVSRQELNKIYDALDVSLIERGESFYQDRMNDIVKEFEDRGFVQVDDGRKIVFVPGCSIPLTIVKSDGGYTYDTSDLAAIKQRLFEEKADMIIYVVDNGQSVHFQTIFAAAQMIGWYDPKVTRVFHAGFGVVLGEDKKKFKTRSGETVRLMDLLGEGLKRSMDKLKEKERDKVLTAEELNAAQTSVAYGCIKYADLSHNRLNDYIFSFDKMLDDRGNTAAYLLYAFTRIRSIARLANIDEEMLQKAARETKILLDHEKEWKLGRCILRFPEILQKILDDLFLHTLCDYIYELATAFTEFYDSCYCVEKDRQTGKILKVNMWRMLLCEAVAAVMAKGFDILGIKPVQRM
Chain of UniProt Q99643 (Q99643 whole entry, looked up): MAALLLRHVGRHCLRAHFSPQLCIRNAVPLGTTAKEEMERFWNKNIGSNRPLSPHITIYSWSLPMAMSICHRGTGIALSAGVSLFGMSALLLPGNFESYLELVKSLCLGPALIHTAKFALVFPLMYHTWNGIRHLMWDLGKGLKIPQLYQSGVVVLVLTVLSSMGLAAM
Chain of UniProt Q9GZR2 (Q9GZR2 whole entry, looked up): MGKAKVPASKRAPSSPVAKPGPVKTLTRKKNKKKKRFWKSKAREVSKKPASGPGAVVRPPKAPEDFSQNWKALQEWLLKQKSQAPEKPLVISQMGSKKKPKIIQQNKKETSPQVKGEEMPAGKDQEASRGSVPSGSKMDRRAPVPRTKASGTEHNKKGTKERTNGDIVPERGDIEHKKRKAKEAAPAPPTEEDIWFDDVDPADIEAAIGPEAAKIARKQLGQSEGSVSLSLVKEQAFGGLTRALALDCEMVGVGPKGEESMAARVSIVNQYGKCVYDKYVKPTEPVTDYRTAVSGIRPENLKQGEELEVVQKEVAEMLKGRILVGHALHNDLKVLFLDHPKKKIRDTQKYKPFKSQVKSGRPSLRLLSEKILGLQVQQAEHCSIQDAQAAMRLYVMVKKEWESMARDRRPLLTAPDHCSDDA
Chain of UniProt P18754 (P18754 whole entry, looked up): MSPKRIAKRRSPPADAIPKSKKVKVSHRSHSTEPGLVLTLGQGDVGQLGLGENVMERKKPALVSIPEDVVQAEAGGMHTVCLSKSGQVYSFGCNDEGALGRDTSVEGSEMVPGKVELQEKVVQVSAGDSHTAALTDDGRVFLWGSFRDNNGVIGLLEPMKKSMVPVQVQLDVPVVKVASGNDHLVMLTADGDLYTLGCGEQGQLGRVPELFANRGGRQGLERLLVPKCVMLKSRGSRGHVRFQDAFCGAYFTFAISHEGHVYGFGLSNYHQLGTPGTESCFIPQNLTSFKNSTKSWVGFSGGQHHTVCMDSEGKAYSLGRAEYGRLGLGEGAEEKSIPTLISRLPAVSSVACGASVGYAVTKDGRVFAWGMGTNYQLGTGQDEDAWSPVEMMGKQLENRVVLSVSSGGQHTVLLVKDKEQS

Row | Target | log2 fold change [1] | log2 fold change (vorinostat) | log2 fold change (silmitasertib) | log2 fold change [2] | log2 fold change (entospletinib)
1 | SEMA4G isoform 2 (UniProt Q9NTN9) | 0.078 | -0.513 (active) | 0.172 | 0.103 | -0.09
2 | RTN4IP1 (UniProt Q8WWV3) | -0.1 | -0.338 (active) | 0.165 | 0.054 | -0.01
3 | RCC1 isoform 2 (UniProt P18754) | 0.009 | -0.381 (active) | 0.034 | 0.051 | -0.014
4 | RBM8A (UniProt Q9Y5S9) | -0.113 | 0.103 | 0.042 | -0.046 | -0.019
5 | SEC16A isoform 5 (UniProt O15027) | 0.053 | -0.281 (active) | 0.008 | -0.029 | -0.015
6 | REXO4 (UniProt Q9GZR2) | 0.03 | -0.127 | 0.05 | -0.035 | 0.067
7 | RFC5 (UniProt P40937) | 0.019 | -0.492 (active) | 0.031 | 0.019 | 0.014
8 | RAB3IL1 (UniProt Q8TBN0) | -0.006 | -0.268 (active) | 0.025 | 0.07 | 0.015
9 | RPL28 (UniProt P46779) | 0.012 | 0.033 | 0.008 | 0.043 | 0.007
10 | RBBP7 isoform 2 (UniProt Q16576) | -0.043 | 0.03 | -0.012 | -0.068 | 0.024
11 | SASS6 (UniProt Q6UVJ0) | 0.015 | -0.381 (active) | 0.012 | 0.021 | 0.003
12 | RMC1 (UniProt Q96DM3) | 0.008 | -0.391 (active) | 0.017 | -0.013 | 0.037
13 | RARS (UniProt P54136) | -0.004 | -0.309 (active) | 0.056 | -0.009 | 0.024
14 | RETREG2 (UniProt Q8NC44) | -0.058 | 0.023 | 0.015 | -0.007 | -0.004
15 | RAB3IL1 (UniProt E9PK89) | 0.016 | -0.614 (active) | 0.011 | 0.079 | -0.158
16 | RPN2 (UniProt P04844) | -0.007 | 0.118 | 0.008 | -0.04 | -0.009
17 | RAB21 (UniProt Q9UL25) | 0.017 | -0.235 | -0.021 | 0.029 | 0.02
18 | RAB8B (UniProt Q92930) | -0.022 | 0.135 | -0.025 | 0 | -0.021
19 | RBBP8 isoform 2 (UniProt Q99708) | -0.035 | 0.076 | -0.13 | -0.028 | -0.002
20 | RECQL5 (UniProt O94762) | -0.063 | -0.307 (active) | -0.094 | 0.03 | 0.024
21 | RBM23 isoform 2 (UniProt Q86U06) | 0.121 | -0.334 | -0.019 | -0.113 | 0.037
22 | SDHC (UniProt Q99643) | -0.046 | -0.196 | 0.048 | -0.071 | 0.088
23 | RPS18 (UniProt P62269) | 0.033 | 0.081 | 0.019 | 0.007 | -0.02
24 | SCML2 (UniProt Q9UQR0) | -0.099 | -0.243 (active) | 0.039 | 0.037 | 0.007

Source: the supplement of paper PMC10849652
